A number with no mark means an inactive call. Inconclusive results are not listed. Activity calls are given as the source filed them. Unless noted, calls follow the shape of the dose curve; as a rule, active = well fitted curve in the direction sought with a large enough effect in the repeat runs; inconclusive = weak or mixed curves; inactive = no such curve, though single readings can be large; an effect the other way counts as inactive or inconclusive.

Test [1] is described as follows: A CellTox Green Cytotoxicity Assay to monitor cytotoxicity in HEK293 cells - 32 hour (AID 1224881). Also: nearly all actives have a fitted effect of over 40% in size. In short, it runs like this:
(§1)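 Fluorescence from a DNA-binding dye excluded by viable cells was measured repeatedly in the same HEK293 wells (600 cells/well) during continuous compound exposure at 37 C. Each assay gives one read point: 0, 8, 16, 24, 32 or 40 h.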

Test [2] can be described thus: A CellTox Green Cytotoxicity Assay to monitor cytotoxicity in HepG2 cells - 0 hour (AID 1224882). Also: nearly all actives have a fitted effect of over 35% in size. The gist of the method: (§2)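 Real-time cytotoxicity: fluorescence of a cell-impermeant cyanine dye binding DNA of dead HepG2 cells, measured repeatedly (0–40 h) during compound exposure at 37 C. Cells seeded 600/well with reagent, dosed after 5 h.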
Test [3] in a line: A CellTox Green Cytotoxicity Assay to monitor cytotoxicity in HepG2 cells - 32 hour (AID 1224883). Also: nearly all actives have a fitted effect of over 50% in size. Also: potency is read from the fitted curve at half-maximal effect. The gist of the method: as §2
The nature of test [4]: A CellTox Green Cytotoxicity Assay to monitor cytotoxicity in HEK293 cells - 8 hour (AID 1224884). Also: nearly all actives have a fitted effect of over 35% in size. The gist of the method:
as §1

Test [5] in a line: qHTS RealTime-Glo MT Cell Viability Assay in HepG2 cells - 16 hour (AID 1224885). Also: nearly all actives have a fitted effect of over 50% in size. In short, it runs like this: (§3)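 Tox21 10K library screened in qHTS format on HepG2 cells carrying RealTime-Glo reagents. Compounds were added after a 5 h preincubation, and the luminescent signal from continuous culture was measured repeatedly during 40 h treatment.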
On the technique in general: Quantitative high-throughput screening tests each substance at several concentrations.

Test [6] is described as follows: qHTS RealTime-Glo MT Cell Viability Assay in HEK293 cells - 8 hour (AID 1224887). Also: top concentration of the series differs between compounds; nearly all actives have a fitted effect of over 50% in size. In short, it runs like this:
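Luminescence, which tracks viable cell number through reduction of the prosubstrate to a NanoLuc substrate, was read over continuous 37 C culture. Cells (600/well) were premixed with reagent and rested 5 h before 23 nL of compound in DMSO was pinned.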

The nature of test [7]: qHTS RealTime-Glo MT Cell Viability Assay in HepG2 cells - 0 hour (AID 1224889). Also: nearly all actives have a fitted effect of over 50% in size. Also: potency is read from the fitted curve at half-maximal effect. In short, it runs like this: as §3
Test [8] in a line: A CellTox Green Cytotoxicity Assay to monitor cytotoxicity in HepG2 cells - 8 hour (AID 1224890). Also: nearly all actives have a fitted effect of over 45% in size. The gist of the method:
as §2

Test [9] can be described thus: qHTS assay to identify small molecule antagonists of the estrogen receptor alpha (ER-alpha) signaling pathway using the BG1 cell line in the presence of 0.1 nM 17-beta-estradiol - cell viability counter screen (AID 1259241). Also: nearly all actives have a fitted effect of over 40% in size. In short, it runs like this: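 CellTiter-Fluor read (30 min, 37C) on ER-alpha/ERE-luc VM7Luc4E2 cells; 22 hr compound treatment; agonist 0.1 nM E2 final; same-well multiplex.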

Test [10] can be described thus: qHTS assay to identify small molecule antagonists of the androgen receptor (AR) signaling pathway using the MDA cell line in the presence of 0.5 nM R1881 - cell viability counter screen (AID 1259242). Also: nearly all actives have a fitted effect of over 45% in size. The gist of the method: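 Live-cell protease activity was measured by CellTiter-Fluor fluorescence after 30 min. Before that, MDA-kb2 MMTV-luciferase cells had 16 hr at 37C without CO2, exposed to test compounds and 0.5 nM R1881 final.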

Test [11] concerns the target Estrogen receptor (Homo sapiens) (UniProt P03372). The experiment in a line: qHTS assay to identify small molecule antagonists of the estrogen receptor alpha (ER-alpha) signaling pathway using the BG1 cell line in the presence of 0.1 nM 17-beta-estradiol (AID 1259244). Also: nearly all actives have a fitted effect of over 50% in size. The gist of the method: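 Luciferase luminescence (ONE-Glo, 30 min at room temperature) was read after 22 hr at 37C exposure to compounds plus 17beta-estradiol at 0.1 nM final. Cells were VM7Luc4E2 with endogenous ER-alpha and an ERE-driven luciferase, pre-cultured 5 days in hormone-depleted medium.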

Test [12] can be described thus: qHTS assay to identify small molecule HDAC inhibitors (AID 1259364). Also: nearly all actives have a fitted effect of over 45% in size. Also: potency is read from the fitted curve at half-maximal effect. In short, it runs like this: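 Luminescence read after 30 min room-temperature HDAC-Glo incubation measures cellular class I/II HDAC activity. Compounds were applied for 2 hr at 37 C to HCT-116 wild-type cells seeded the day before.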
Test [13] can be described thus: qHTS assay to identify small molecule HDAC inhibitors - cell viability counter screen (AID 1259365). In short, it runs like this: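 To flag cytotoxic hits, 1,500 wild-type HCT-116 cells per well, plated the day before, receive test compounds for 2hr at 37 C before CellTiter-Glo reagent and a luminescence read.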
The nature of test [14]: qHTS assay to identify small molecule agonists of the sonic hedgehog signaling (Shh) pathway (AID 1259368; calls by dose curve;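 also: NIH/3T3-derived 3T3Gli1-Luc cells carrying a stable Gli1-driven firefly luciferase reporter; series mostly up to about 92 µM; nearly all actives have a fitted effect of over 15% in size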). The gist of the method: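 Luminescence was read after 30 min at room temperature with luciferase reagent. Before that, 3T3Gli1-Luc cells (NIH/3T3 clone, stable Gli1-Luc reporter; 2,000/well) were exposed to compounds for 24 hr at 37C, 5% CO2, compounds being added 4 hr post-plating.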

Test [15] is described as follows: qHTS RealTime-Glo MT Cell Viability Assay in HEK293 cells - 24 hour (AID 1224886). The gist of the method: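 Luminescence generated by NanoLuc from substrate produced by living HEK293 cells served as the viability signal. Each value reflects the reading at its stated time point during continuous 40 h compound exposure at 37 C.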
Test [16] is described as follows: A CellTox Green Cytotoxicity Assay to monitor cytotoxicity in HEK293 cells - 16 hour (AID 1224888). Also: nearly all actives have a fitted effect of over 35% in size. In short, it runs like this:
as §1

Test [17] is described as follows: qHTS assay to identify small molecule phospholipidosis (PLD) inducers (AID 1259344; active = well fitted curve in the direction sought with a large enough effect; an effect the other way counts as inactive or inconclusive). The gist of the method:
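Accumulated phospholipid, stained red by LipidTOX during 24 h compound treatment of HepG2 cells at 37 C, is quantified from images as pit number and intensity, normalised per cell using Hoechst-stained nuclei.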

Test [18] is described as follows: qHTS assay to identify small molecule agonists of the sonic hedgehog signaling (Shh) pathway - cell viability counter screen (AID 1259366). Also: nearly all actives have a fitted effect of over 50% in size. The gist of the method: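 Fluorescence from CellTiter-Fluor reports live cells in this counter screen. NIH/3T3-derived Gli1-Luc reporter cells receive test compounds for 24hr at 37C; reagent goes in at 23hr.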
A short description of test [19]: qHTS assay to identify small molecule antagonists of the sonic hedgehog signaling (Shh) pathway - cell viability counter screen (AID 1259367). Also: nearly all actives have a fitted effect of over 55% in size. In short, it runs like this:
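CellTiter-Fluor signal in conditioned medium-stimulated 3T3 Gli1-Luc cells, 23 hr compound exposure, 37C.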

Chain of Estrogen receptor (Homo sapiens) (P03372 whole entry, looked up): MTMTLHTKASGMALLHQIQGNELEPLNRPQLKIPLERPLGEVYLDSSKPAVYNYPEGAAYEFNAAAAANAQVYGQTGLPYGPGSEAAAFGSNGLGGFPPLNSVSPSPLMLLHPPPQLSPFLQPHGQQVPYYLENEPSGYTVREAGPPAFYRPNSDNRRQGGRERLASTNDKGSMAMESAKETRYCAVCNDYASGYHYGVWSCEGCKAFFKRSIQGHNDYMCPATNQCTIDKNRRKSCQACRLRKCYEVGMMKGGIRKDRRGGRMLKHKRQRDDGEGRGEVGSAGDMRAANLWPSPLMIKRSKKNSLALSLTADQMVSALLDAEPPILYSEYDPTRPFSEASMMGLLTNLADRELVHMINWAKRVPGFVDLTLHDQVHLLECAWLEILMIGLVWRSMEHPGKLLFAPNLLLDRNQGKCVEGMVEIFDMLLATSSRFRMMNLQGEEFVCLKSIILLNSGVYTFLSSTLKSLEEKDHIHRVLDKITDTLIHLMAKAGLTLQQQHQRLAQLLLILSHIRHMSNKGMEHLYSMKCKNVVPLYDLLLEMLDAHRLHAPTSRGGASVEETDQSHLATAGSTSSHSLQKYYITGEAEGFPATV

For the compound `CCC(C)N(C)C(=O)c1cc2ccccc2c(-c2ccccc2Cl)n1` (stereo not given), the Potency entry in [1], in [2], in [4], in [5], in test [6] and in test [8] was “inactive” throughout. The Potency result in test [9], in test [10], in test [11] and in test [12] was “inactive” each time. Further, the Potency was 25.2 µM (active) in [3] and 20 µM (active) in [7]. For the same compound, the outcome in test [13] and in test [14] was inactive.

As for `CC[C@H](C)[C@H](N)C(=O)O`, the Potency result in [1], in test [2], in test [3], in test [4], in test [5] and in test [15] was “inactive” throughout. Moreover, the Potency entry in test [16], in test [7], in [8], in test [9], in [10] and in test [11] was “inactive” throughout. Further, the Potency result in [17], in [12], in [18] and in test [19] was “inactive” each time. The compound was classed as inactive in test [13] and in [14].

As for `S=C(S)NCCNC(=S)S`, the Potency result in test [1], in test [2], in [3], in [4], in test [15] and in test [6] was “inactive” throughout. The Potency entry in test [16], in [7], in test [8], in test [9], in test [10] and in test [12] was “inactive” throughout. In addition, the Potency result in [18] and in [19] was “inactive” throughout. Moreover, the result in test [13] and in [14] was inactive.

In the case of `Nc1nc(N)c(-c2ccccc2)s1`, the Potency entry in [1], in [2], in test [3], in test [4], in [15] and in test [6] was “inactive” in each case. In addition, the Potency entry in test [16], in test [7], in test [9], in test [10], in test [17] and in [12] was “inactive” each time. Also, the Potency result in test [18] and in test [19] was “inactive” throughout. Further, the outcome in test [13] and in [14] was inactive.

As to `CC(C)CC=O`, the Potency entry in test [1], in test [2], in test [3], in test [4], in test [5] and in test [15] was “inactive” each time. For the same compound, the Potency result in test [6], in test [7], in test [9], in test [10], in test [11] and in test [12] was “inactive” in each case. For the same compound, the Potency entry in [18] and in test [19] was “inactive” each time. In addition, the result in [13] and in test [14] was inactive.

`N#CCCNCCC#N`: the Potency result in test [1], in test [2], in test [3], in [4], in test [5] and in test [15] was “inactive” in each case. Also, the Potency result in test [16], in test [7], in test [9], in test [10], in [11] and in [12] was “inactive” each time. The Potency entry in test [18] and in [19] was “inactive” each time. The call in test [13] and in test [14] was inactive.

Regarding `O=C(O)c1cccc(N(Cc2cccnc2)c2ccc(OC(F)F)c(OC(F)F)c2)c1`, the Potency entry in test [1], in [2], in test [3], in [4], in test [15] and in test [6] was “inactive” in each case. Moreover, the Potency entry in [16], in test [8], in test [9], in [10], in [12] and in test [18] was “inactive” each time. Further, the Potency result in test [19] is “inactive”. Moreover, in test [7], the Potency was 17.4 µM (active). Moreover, the compound was called inactive in test [13] and in [14].

On to `Nc1ccc(C(=O)Nc2ccccc2N)cc1`, for which the Potency entry in test [1], in [2], in test [4], in test [5], in [6] and in [16] was “inactive” in each case. The Potency result in test [7], in test [8], in test [9], in [10], in [11] and in test [17] was “inactive” throughout. The Potency result in [18] and in test [19] was “inactive” throughout. The Potency in [3] was 7.56 µM (active); in test [12] it was 2.98 µM (active). Also, the call in [13] and in test [14] was inactive.

The values are drawn from PubChem BioAssay (Tox21).
